# Screening data deposited in PubChem by National Center for Advancing Translational Sciences (NCATS).
# Rows were chosen to be rich in hits. Some 6.5% of all compounds tested hit in one or more screens of this group.
# VACV Venus inh: vaccinia inhibition (Venus reporter). Potency, µM (titrated, usually from 36.5 µM), inactives show at the highest dose activity change, negative = inhibition, usual class: inhibitors. Vaccinia virus Venus reporter expression, fluorescence. AID 720580. 330,000 tested, 0.46% active; calls by dose curve; tested in A549 cells; further: potency means the concentration at half of the fitted maximal effect; nearly all actives have a fitted effect of over 30% in size
# VACV mCherry inh: inhibitors of vaccinia virus infection (mCherry reporter signal). Vaccinia virus mCherry reporter infection, fluorescence. Potency, µM (titrated, usually from 36.5 µM), without a hit: at the highest dose activity change, negative = inhibition, hits mostly inhibitors. 310,000 tested, 0.63% active. AID 720579; calls by dose curve; tested in A549 cells; further: potency means the concentration at half of the fitted maximal effect; nearly all actives have a fitted effect of over 35% in size
# HCMV antiviral: inhibitors of human cytomegalovirus. HFF cells, HCMV-luciferase reporter, 72 h; stronger effect = lower value. activity change, negative = inhibition, % at 57.5 µM. 410,000 tested, 4.5% active. AID 1259415; in the data active means activity change below about -60%; inconclusive means no clear call, values can overlap the other calls; inactive means above about -39%
#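 Compounds were evaluated in HFFs infected with an HCMV luciferase reporter virus (MOI 1 PFU/cell). Luciferase in lysates collected 72 h post infection served as the replication measure.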
# Marburg entry inh: Marburg virus entry inhibition | Marburg virus pseudotyped entry inhibition, cell reporter | Potency, µM (highest dose often 37.8 µM), without a hit: at the highest dose activity change, negative = inhibition, most hits filed as inhibitors | 300,000 tested, 1.8% active; calls by dose curve; tested in HEK293 cells; further: potency means the concentration at half of the fitted maximal effect
# Lassa entry inh: blocks Lassa virus binding to or entry into cells; Lassa virus pseudotype entry inhibition, cell reporter; 300,000 tested, 1.2% active; Potency, µM (titrated, usually from 37.9 µM), inactives show top-dose activity change, negative = inhibition, usual class: inhibitors; calls by dose curve; tested in HEK293 cells; further: potency means the concentration at half of the fitted maximal effect; nearly all actives have a fitted effect of over 50% in size
# FMDV antiviral: antivirals against foot and mouth disease virus; FMDV antiviral cell-based qHTS; Potency, µM (highest dose often 57.9 µM), inactives show top-dose activity change, negative = inhibition, actives largely listed as inhibitors; 410,000 tested, 1.2% active; AID 1159524; calls by dose curve; tested in HEK293T cells; further: read-out not given here; potency means the concentration at half of the fitted maximal effect; nearly all actives have a fitted effect of over 45% in size
# * = called active by the depositor; i = inactive; ? = inconclusive; nt = not tested or not shown; ! = not active in a repeat; [ ] = another dose, or the depositor's remark. On the % scale 0 is the no-effect control and ±100 the full control effect.
SMILES,VACV Venus inh,VACV mCherry inh,HCMV antiviral,Marburg entry inh,Lassa entry inh,FMDV antiviral
COc1ccc(Nc2nc(-c3ccccc3)nc3ccccc23)cc1,-26%,-12%,?,?,33%[46.1 µM],-24%
CNCCCC12CCC(c3ccccc31)c1ccccc12,-25%,?,?,4.6µM*,16µM*,?
Cc1ccccc1Cn1c(=O)n(Cc2ccco2)c(=O)c2sc3ccccc3c21,-2%,-3%,-69*,?,0%[46.1 µM],0%
CCC[C@H]1[C@@H](NC(=O)Nc2cccc(C(F)(F)F)c2)CC[C@@]23CCCN2C(=O)CCC[C@@H]13,nt,nt,-6,nt,nt,nt
CCOC(=O)c1[nH]c(C)c(C(=O)NCc2cccc(OC)c2)c1C,-6%,-18%,-14,?,-21%[46.1 µM],-10%
Cc1ccc(CCNC(=O)C2CCN(Cc3nc(-c4ccccc4C)oc3C)CC2)cc1,-24%,-26%,10,-2%[46.1 µM],6%[46.1 µM],?
Cc1cccc(Nc2nc(N)c([N+](=O)[O-])c(N3CCOCC3)n2)c1,-29%,?,21,5.6µM*,-2%,?
COc1ccc(-n2c(CCNC(=O)c3ccccc3C(F)(F)F)nnc2SC)cc1,22%,2%,nt,nt,nt,0%
CC(=O)C1=C(C)N(Cc2ccccc2)C(=O)N[C@H]1CCc1ccccc1,-20%,-30%,-93*,?,12µM*,?
COc1cccc(N2CCN(C(=O)C3CCN(S(=O)(=O)c4cccc5nonc45)CC3)CC2)c1,-6%,1%,-15,nt,-14%[46.1 µM],0%
O=S(=O)(Oc1ccccc1N1CCCCC1)c1ccccc1,-10%,-14%,-61*,?,-3%[46.1 µM],0%
CCCCC(=O)NC(c1cccc([N+](=O)[O-])c1)c1c(OC(C)=O)ccc2ccccc12 (stereo unspecified),?,28µM*,?,-9%,-5%,?
Cc1nc(N2CCN(S(=O)(=O)c3ccc(F)cc3)CC2)c2c(-c3cccs3)csc2n1,-2%,i,-66*,?,?,?
Cc1nn(S(=O)(=O)c2cccc([N+](=O)[O-])c2)c(C)c1Br,6%,8%,-5,-16%[46.1 µM],-12%,-18%
CCN(CC)CCn1c2c(c(SCC(=O)Nc3ccc(C)c(F)c3)nc1=O)CCCC2,-27%,-17%,-9,-9%,-6%,-4%
CN(C)CCCN(C(=O)c1cc(-c2cccs2)nc2ccccc12)c1nc2ccc(F)cc2s1,?,?,18,?,6.3µM*,-17%
Cc1ccccc1NC(=S)NCCSc1ccc(Cl)cc1,-7%,-10%,-64*,?,?,13%
O=S(=O)(c1ccc(F)cc1)N(Cc1nc(-c2ccc(Cl)cc2)no1)C1CCCCC1,-14%,-14%,-33,11%[46.1 µM],-20%[46.1 µM],-19%
COc1ccc(-c2cc(-c3ccc(C)cc3)n[nH]2)c(O)c1,-30%,-26%,126,nt,nt,43%
Cc1nnsc1C(=O)NCC1Cc2cccc(-c3ncccn3)c2O1 (stereo unspecified),-2%,-9%,nt,nt,nt,-15%
C(=N\Nc1ccccn1)/c1c[nH]c2ccccc12,?,?,-68*,?,-9%[46.1 µM],12%
CCOc1cc(/C=C/c2ccc3cccc([N+](=O)[O-])c3n2)ccc1O,?,?,-99*,?,?,?
CC(C)=CC(=O)Nc1cccc(S(=O)(=O)NC2=NCCCCC2)c1,nt,nt,4,nt,nt,10%
CCN1[C@@H]2c3ccc(-c4ccc(OC)cc4)c(=O)n3C[C@@H]2[C@@H](CO)[C@@H]1C(=O)NCCN1CCCCC1,nt,nt,10,nt,nt,nt
CC(=O)N1C(=O)NC(C)=C(C#N)C1c1ccccc1 (stereo unspecified),nt,nt,nt,-10%[14.2 µM],nt,nt
SMILES,VACV Venus inh,VACV mCherry inh,HCMV antiviral,Marburg entry inh,Lassa entry inh,FMDV antiviral
CC(C)(C)OC(=O)N1CCC(CC2CC(c3cccc(Br)c3)=NO2)(C(=O)NCC2CCCCC2)CC1 (stereo unspecified),?,i,-28,nt,nt,-28%
CCCN(CCC)[C@H]1CCc2c(F)ccc(O)c2C1,nt,nt,nt,11µM*,17%,nt
NC(=O)C1C(=O)c2ccccc2C1(C[N+](=O)[O-])c1ccccc1 (stereo unspecified),0%,i,-101*,-1%[46.1 µM],-24%[46.1 µM],-2%
Cc1cc(=O)n(CCc2ccccc2)c(O)c1C#N,-5%,nt,5,?,?,8%
COC(=O)N[C@@H](c1ccco1)C(C(C)=O)C(=O)OC (stereo partly specified),nt,nt,nt,-27%[14.2 µM],?,nt
COc1ccc2nc(NC(=O)C3CC(=O)N(c4ccc5c(c4)OCCO5)C3)sc2c1 (stereo unspecified),-24%,?,-20,6%,17%,2%
CNS(=O)(=O)c1cc(-c2nn3c(C)nnc3c3ccccc23)ccc1C,-20%,-20%,-62*,nt,-16%[46.1 µM],38%
CN[C@@H](C)[C@H](O)c1ccccc1,0%,-11%,nt,11µM*,nt,-7%
COc1ccc(-c2cn3c(C)c(C(=O)N4CCN(c5ccccc5F)CC4)sc3n2)cc1,-10%,15%,-60*,nt,nt,-11%
COc1ccc(O[C@H]2C=C[C@@H](c3ccccc3)O[C@H]2COC(=O)CCC(C)=NO[C@@H](C)c2cc(-c3c(C)cc(C)cc3C)no2)cc1,nt,nt,nt,3%[14.2 µM],nt,nt
CCc1ccc2nc(N(Cc3cccnc3)C(=O)c3cccs3)sc2c1,-14%,-5%,-61*,nt,-3%[46.1 µM],21%
CC(C)c1ccc(CNCc2ccccc2)cc1,-13%,-3%,?,18µM*,13%,nt
Cc1cc(/C=C2\C(=O)NC(=O)N(c3ccc(Cl)cc3)C2=O)c(C)n1-c1sc2c(c1C#N)CCCC2,-2%,0%,33,1%,nt,-10%
COc1cc(Nc2ccccn2)cc(C(=O)Nc2cccc(C(F)(F)F)c2)c1,?,?,-69*!,nt,nt,?
CC(=O)Nc1ccc(S(=O)(=O)Oc2ccccc2N2C(=O)C3C4CCC(C4)C3C2=O)cc1 (stereo unspecified),20%,i,-34,10µM*,2.8µM*,-23%
CCS(=O)(=O)N1CCc2cc(OC)c(OC)cc2C1,-6%,-10%,34,0%,15%,14%
CCN(CCC#N)c1ccc(/C=C/c2ccnc3ccccc23)cc1,-7%,0%,nt,nt,nt,nt
Cc1c2cnn(CC(=O)NCCCN3CC(C)CC(C)C3)c(=O)c2c(C)n1Cc1ccccc1Cl (stereo unspecified),?,-22%,-69*,?,?,-13%
CCOc1ccc(/C=C/c2nc(C#N)c(N3CCC(C)CC3)o2)cc1,-25%,?,-16,?,?,?
O=C1/C(=C/c2ccco2)SC(=S)N1CCC(=O)N1CCCCC1CCO (stereo unspecified),nt,nt,-92*,nt,nt,0%
Cc1cnccn1,-7%,-13%,nt,nt,nt,nt
CC(=O)c1ccccc1OCC(O)CN1CCN(c2ccccn2)CC1 (stereo unspecified),-9%,-2%,-35,-5%[46.1 µM],4%[46.1 µM],-16%
